Results filed as inconclusive are left out. A number with no mark means an inactive call. Activity calls are given as the source filed them. Calls follow the shape of the dose curve; as a rule, active = well fitted cell-killing curve with a large enough effect; inconclusive = small, poorly fitted or top-dose-only effect; inactive = flat fitted curve, though single readings scatter.
Test: qHTS of pediatric cancer cell lines to identify multiple opportunities for drug repurposing: Primary screen for RD cells (AID 1347104); also: nearly all actives have a fitted effect of over 55% in size;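 as to activity change, negative = cytotoxic: plate controls were DMSO for no effect and bortezomib for full effect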
Details: RD rhabdomyosarcoma viability, CellTiter-Glo luminescence, 48 h; series mostly up to 46 µM; activity change, negative = cytotoxic: at the top concentration
How it was run: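 Primary screen of approved and investigational compounds on cells in growth media at 37 degrees C, 5% CO2. MIPE set at 11-point and NPC set at 8-point dilutions; viability scored by ATP-based luminescence at 48 hours.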
Potency is read from the fitted curve at half-maximal effect.

| SMILES | activity change, negative = cytotoxic | Potency |
| --- | --- | --- |
| NC(Cc1ccc(Cl)cc1)C(=O)O (stereo unspecified) | 7.62% [at 0.597 µM] |  |
| CCCCCN(CCCCC)C(=O)C(CCC(=O)O)NC(=O)c1ccc(Cl)c(Cl)c1 (stereo unspecified) | 11.4% |  |
| CCO/C([O-])=N/c1c[n+](N2CCOCC2)no1 | 2.72% |  |
| CSc1ccc(C(=O)c2[nH]c(=O)[nH]c2C)cc1 | 13.8% |  |
| CCn1cc(C(=O)O)c(=O)c2cc3c(cc21)OCO3 | 2.27% [at 16.1 µM] |  |
| CC(=O)[C@@]1(O)CC[C@H]2[C@@H]3CCC4=CC(=O)CC[C@]4(C)[C@H]3CC[C@@]21C | -3.06% |  |
| CN(C)CCN(Cc1cccs1)c1ccccn1 | 6.52% |  |
| CC(C)(C)NCC(O)c1cc(O)cc(O)c1 (stereo unspecified) | 6.85% |  |
| CN(C)C(=O)Oc1cccc([N+](C)(C)C)c1 | 7.45% |  |
| COc1ccc(CN(CCN(C)C)c2ccccn2)cc1 | -1.64% |  |
| O=c1[nH]c(=O)n([C@H]2C[C@H](O)[C@@H](CO)O2)cc1Br | -5.47% |  |
| C[C@]12C=CC(=O)C=C1CC[C@H]1[C@@H]3C[C@@H](O)[C@](O)(C(=O)CO)[C@@]3(C)C[C@H](O)[C@@]12F | 11.6% |  |
| CCCNC(C)C(=O)Nc1ccccc1C (stereo unspecified) | 14.6% |  |
| CC(N=C(NC#N)Nc1ccncc1)C(C)(C)C (stereo unspecified) | 5.21% |  |
| CC(=O)[C@]1(O)Cc2c(O)c3c(c(O)c2[C@@H](O[C@H]2C[C@H](N)[C@H](O)[C@H](C)O2)C1)C(=O)c1ccccc1C3=O |  | 1060 nM (active) |
| NC/C=C/C(=O)O | 12% |  |

| SMILES | activity change, negative = cytotoxic | Potency |
| --- | --- | --- |
| Nc1c2c(nc3ccccc13)CCCC2O (stereo unspecified) | 3.4% |  |
| Cc1cccc(C)c1NC(=O)C(C)N (stereo unspecified) | 6.6% |  |
| CCNC(=O)N1CCN(CCCC(c2ccc(F)cc2)c2ccc(F)cc2)CC1 | -11.5% |  |
| C[C@]12CCC(=O)C=C1CC[C@@H]1[C@@H]2C(=O)C[C@@]2(C)[C@H]1CC[C@]2(O)C(=O)CO | 11.1% |  |
| COc1cc(Cc2cnc(N)nc2N)cc(OC)c1OC | 3.46% |  |
| CN(C)C/C=C(/c1ccc(Br)cc1)c1cccnc1 | 1.78% |  |
| O=C1CC2(CCCC2)CC(=O)N1CCCCN1CCN(c2ncccn2)CC1 | 3.22% |  |
| Cc1nnc(SCC2=C(C(=O)O)N3C(=O)[C@@H](NC(=O)Cn4cnnn4)[C@H]3SC2)s1 | 14.4% |  |
| CC1=NS(=O)(=O)c2cc(Cl)ccc2N1 | 7.37% |  |
| O=C(O)CCCCCCCC(=O)O | 6.74% |  |
| CCN(CC)CC(=O)Nc1c(C)cccc1C | 1.27% |  |
| NC1=NCC2c3ccccc3Cc3ccccc3N12 (stereo unspecified) | -13.3% |  |
| Cc1scc2c1N(C(=O)CN1CCN(C)CC1)c1ccccc1NC2=O | 3.54% |  |
| CCCOc1ccccc1-c1nc2n[nH]nc2c(=O)[nH]1 | -0.347% |  |
| CN(C)CCOC(=O)COc1ccc(Cl)cc1 | 17.3% |  |
